Source: PubChem BioAssay
In the library only some 2.4% were active in any assay of this set; here they are far more common.
TMEM16A act: mouse TMEM16A channel activation, primary screen. B-score at 10 µM. AID 623877. HEK293 TMEM16A/YFP-H148Q/I152L, iodide quench fluorescence; active compounds read low. 0.3% of 340,000 active. Q8BHY3;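 active = fluorescence-ratio B-score plate-corrected deviation score at least 3 library SD below zero, with starting fluorescence score within 5 deviations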;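 note: channel opened by trigger with iodide after compound preincubation; score built on the fluorescence ratio of max minus min over baseline; more negative score means more quench and so TMEM16A activation or potentiation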
ANO1 block: blocks the mouse calcium-activated chloride channel TMEM16A; HEK293 TMEM16A/YFP iodide influx fluorescence, ionomycin; Q8BHY3; normalized B-score (activity score, 25-100; higher = stronger inhibition) at 10 µM; 1.2% of 310,000 active;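 active = ratio plate-corrected score three or more library SD toward inhibition, starting fluorescence score within five deviations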;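 note: score derived from kinetic fluorescence span divided by baseline fluorescence per well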
CHT allo act: allosteric activators of human choline transporter CHT; CHT-expressing cells, membrane potential dye, choline EC20; active compounds read high; LV-AA mutant CHT in HEK293 cells; B-score at 10 µM; 0.49% of 310,000 active; AID 488977;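 active = initial fluorescence not abnormally high and integrated response B-score, plate-corrected, over 3 SD above library mean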
Target sequence (Q9GZV3 whole entry, looked up): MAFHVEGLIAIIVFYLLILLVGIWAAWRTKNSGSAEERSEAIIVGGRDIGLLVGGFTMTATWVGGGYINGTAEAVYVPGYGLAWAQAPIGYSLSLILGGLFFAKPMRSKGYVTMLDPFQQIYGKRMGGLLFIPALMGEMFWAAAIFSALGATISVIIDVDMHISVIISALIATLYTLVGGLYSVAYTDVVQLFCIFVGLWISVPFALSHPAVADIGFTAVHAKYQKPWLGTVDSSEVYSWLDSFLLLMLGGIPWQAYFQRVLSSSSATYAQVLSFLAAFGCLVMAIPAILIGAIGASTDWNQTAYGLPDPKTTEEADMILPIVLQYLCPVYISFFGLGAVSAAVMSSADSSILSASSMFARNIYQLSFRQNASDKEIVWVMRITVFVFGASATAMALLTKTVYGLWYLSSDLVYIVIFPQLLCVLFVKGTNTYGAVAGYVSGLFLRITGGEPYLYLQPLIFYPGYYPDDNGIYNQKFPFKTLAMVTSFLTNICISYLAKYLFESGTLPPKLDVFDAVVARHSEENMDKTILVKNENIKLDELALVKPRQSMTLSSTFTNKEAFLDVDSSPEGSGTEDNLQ
CHT inh: inhibits the human high affinity choline transporter. CHT-expressing cells, membrane potential dye, choline response; active compounds read low. B-score at 10 µM. 0.86% of 310,000 active;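 active = B-score over 3 SD under the library average, and starting fluorescence ratio not unusually high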;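 note: choline stimulus applied at its EC90 after an EC20 pre-addition; B-score computed on integrated fluorescence ratio after choline addition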
TMEM16A reconf: re-confirmation of mouse TMEM16A chloride channel inhibitors; inhibition, % at 10 µM; shares compounds with ANO1 block; HEK293 TMEM16A/YFP-H148Q, iodide quench fluorescence; ionomycin added to raise cell calcium; 39% of 2,300 active;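 active = mean duplicate percent inhibition, scaled so buffer wells are 0 and the reference blocker 100, over three buffer SD above buffer mean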
HEK293 Ca mobil: alters calcium mobilization in TMEM16A HEK293 cells, counter-screen; shares compounds with ANO1 block; TMEM16A/YFP HEK293, Fluo4 calcium mobilization; calcium response (% of ionomycin), % at 10 µM; 2% of 2,300 active; AID 652231;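 active = duplicate-averaged calcium signal over 20% of the ionomycin maximum, relative to buffer baseline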;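 note: each well's signal is peak minus trough fluorescence divided by its pre-addition baseline; 0% = buffer wells and 100% = ionomycin wells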
YFP-HEK293 quench: parental YFP-HEK293 iodide quench counter-screen activity; shares compounds with ANO1 block; ionomycin; 2,300 tested, under 10 active; YFP ratio F(max-min)/F0 at 10 µM; AID 652233;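 active = yellow fluorescent protein signal ratio exceeding the buffer control mean by over 5 SD of those controls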;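 note: ratio is mean of duplicate wells from kinetic YFP trace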
ClC-1 rat inh: selectivity of TMEM16A inhibitors: inhibition of rat ClC-1 chloride channel | 2,300 tested, under 10 active | shares compounds with ANO1 block | CHO ClC-1-YFP, iodide influx fluorescence quench; iodide control reads 0, buffer control 100 | ratio percent, % at 10 µM;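 active = duplicate-mean ratio percent above the mean of iodide-only control wells, which defines zero, plus 5 of their SD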;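 note: higher percent means stronger block of ClC-1 iodide influx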
Starred values were filed as active, the others as inactive; i = inactive; · = no result given.

SMILES	TMEM16A act	ANO1 block	CHT allo act	CHT inh	TMEM16A reconf	HEK293 Ca mobil	YFP-HEK293 quench	ClC-1 rat inh
CN(Cc1cn(C)nc1-c1ccc(Oc2ccccc2)cc1)Cc1cnc2ccccn12	i	25*	i	i	24%*	22%*	-1.2	-13
COc1ccc(NS(=O)(=O)c2c(F)cc(F)c(Cl)c2F)cc1S(=O)(=O)N1CCCCC1	i	i	i	i	·	·	·	·
NC(=O)C(CCCCN1CCCCC1)(c1ccccc1)c1ccccc1	i	·	·	·	·	·	·	·
Cc1noc(C)c1COC(=O)c1cccc(S(=O)(=O)N2c3ccccc3CC2C)c1 (stereo unspecified)	i	100*	i	i	25%*	i	-1	-18
CCCCCc1cc(=O)oc2c(C(CCN3CCCCC3)c3ccc4c(c3)OCO4)c(OC)cc(OC)c12 (stereo unspecified)	i	i	i	i	·	·	·	·
CCOC(=O)C1=C(C)NC(=O)C(C#N)C1c1ccco1 (stereo unspecified)	i	i	i	i	·	·	·	·
CCOC(=O)C1=C(COC(=O)Cc2c(F)cccc2Cl)NC(=O)NC1C (stereo unspecified)	i	·	·	·	·	·	·	·
COc1ccc2oc(C(=O)OC/C(O)=C(\C#N)c3nc4ccccc4[nH]3)c(C)c2c1	i	i	i	i	·	·	·	·
CCOC(=O)N1CCN(C(=O)CNC2CCCCCCC2)CC1	i	i	i	i	·	·	·	·
CCNC(=O)CC1C(=O)N(c2ccc(F)cc2)C(=O)N1Cc1ccccn1 (stereo unspecified)	i	100*	i	i	i	i	-1	-8
CC(CNC(=S)Nc1cc(F)cc(F)c1)CSc1ccc(Cl)cc1 (stereo unspecified)	i	25*	i	i	44%*	i	-1	-16
CSc1ccc(CN(C)C(=O)COc2ccc(C(=O)c3ccccc3)cc2)cc1	i	100*	i	i	i	i	-1.3	-7
O=C(c1ccc2c(c1)OCO2)C1CCCN(Cc2ccc(OC(F)F)cc2)C1 (stereo unspecified)	i	25*	i	i	21%*	i	-1	-14
COC(=O)c1cc(CSc2nc3ccccc3[nH]2)oc1C	i	25*	i	i	22%*	i	-0.74	-12
O=C(Nc1ccc(OC(F)F)cc1)c1cc(S(=O)(=O)N2CCOCC2)ccc1N1CCCC1	i	·	·	·	·	·	·	·
Oc1ccc(NCc2cccc(OCc3ccccc3)c2)cc1	i	25*	i	i	i	26%*	-1	-1
COc1ccc(OC)c(-c2cc(C3CCN(c4cc(Cl)nc(N)n4)CC3)[nH]n2)c1	i	100*	i	i	i	i	-1.2	-20
Cc1nn(C)cc1CN1CCC(n2nccc2NC(=O)CCCc2ccccc2)CC1	i	i	i	i	·	·	·	·
CC(Oc1ccc(Cl)cc1)C(=O)NCCN1C(=O)S/C(=C\c2cccnc2)C1=O (stereo unspecified)	i	25*	i	i	55%*	i	-0.82	-3
N[C@H](CSCc1ccccc1)C(=O)Nc1ccc([N+](=O)[O-])cc1	i	i	i	i	·	·	·	·
CC(Sc1ccc(Cl)cc1)C(=O)Nc1ccc2c(c1)OCO2 (stereo unspecified)	i	i	i	i	·	·	·	·
Cc1ccc(C2=C(O)c3ccccc3C(=O)C2=O)cc1	i	i	i	i	·	·	·	·
O=C(c1ccccc1)c1ccc(OCC(O)CN2CCN(Cc3ccccc3)CC2)cc1 (stereo unspecified)	i	100*	i	i	i	i	-1.1	-10
COc1ccc(N(CC(=O)NCc2ccccc2)C(=O)CCC(=O)Nc2cc(C)ccn2)c(OC)c1	i	i	i	i	·	·	·	·
COc1ccc(-c2c(C)n([O-])c3c([n+]2=O)CCCC3)cc1OC	·	i	i	i	·	·	·	·
O=C(CCC1CCCC1)c1c(O)c2ccccc2oc1=O	i	100*	i	i	34%*	58%*	-0.94	-38
